From ChEMBL document CHEMBL3988442, “University of Dundee, Small-Polar-MMV Screening Library” (2021)
Hit rate of the full screen: of about 48,000 compounds, about 13,000 (27%) showed an effect of 50% or more. The list shows a part of the results.

test system: Wolbachia pipientis; experiment: Anti-Wolbachia Cell-Based Screen; assay type: functional; design: scale not given: in the data most compounds retested in dose-response had high values; details: 5 µM

Row | SMILES | Percent Effect
1 | Cn1cc(CN2CCOC(c3nccnc3-c3cccc(F)c3)C2)cn1 (stereo not given) | 187.6%
2 | CCCc1nc(C(C)(C)NC(=O)C2CC(=O)N(CC3CC3)C2)no1 (stereo not given) | -6.715%
3 | COC(=O)C1CN(Cc2ccccc2C(C)(C)C#N)CCO1 (stereo not given) | 1.007%
4 | Cn1ccc(CN2CCC(CO)CC2)cc1=O | -2.803%
5 | CCC(NC(=O)NCc1cc(Cl)ccc1OC)c1noc(C)n1 (stereo not given) | -1.249%
6 | CCN1CCN(C2CCN(Cc3nc(-c4ccoc4)no3)CC2)C1=O | -10.87%
7 | O=C(NCc1cnc2n1CCN(Cc1ccsc1)CC2)C1CCC1.O=C(O)C(F)(F)F | -9.045%
8 | CN(C)[C@@H]1CO[C@H](CNC(=O)C2CCCC2)[C@H]1O | -8.236%
9 | N#Cc1ccc(CNC2CCN(CCc3ccncc3)CC2)cc1 | -19.98%
10 | Cn1ncc(N2CCC(CNC3Cc4ccccc4C3)C2)cc1=O (stereo not given) | -0.06487%
11 | CN(C)C(=O)[C@H]1CCS(=O)(=O)[C@@H]2CN(c3ncccn3)C[C@H]12 | 99.37%
12 | N#Cc1ccnc(N2CCN(C(=O)c3ccc4c(c3)CCO4)CC2)c1 | 2.896%
13 | COCCN1C[C@H]2CC[C@@H]1CN(Cc1cc(=O)c3cc(C)ccc3[nH]1)C2 | -2.085%
14 | CCCOc1cc(C)ccc1NC(=O)NCCC(=O)N(C)C | -7.738%
15 | Cc1ccc(CN2CCc3c(C(=O)N(C)C)nn(C)c3C2)s1.O=C(O)C(F)(F)F | -3.635%
16 | CCc1noc(CNc2ccc(C(=O)N3CCCC3)cc2C)n1 | 101.8%
17 | FC(F)(F)Oc1ccc(CN2CCCC(n3cncn3)C2)cc1 (stereo not given) | 13.2%
18 | CCOC(=O)C1CCN(Cc2csc(C(C)(C)C)n2)CC1 | -1.919%
19 | Cc1ccc(NC2COC3(CCN(Cc4ccn(C)n4)CC3)C2)nn1.O=C(O)C(F)(F)F (stereo not given) | -6.198%
20 | Cc1cc(N(C)C)nc(C2COCCN2Cc2csc(C)n2)n1 (stereo not given) | 76.41%
21 | CC(C)OC(=O)N1CCC(Cc2cccc(C(N)=O)c2)C1 (stereo not given) | 0.346%
22 | Cc1nc(CN2CCCC(c3nccs3)C2)cs1 (stereo not given) | 114.8%

Row | SMILES | Percent Effect
23 | COCC(=O)N1CC[C@]2(O)CCN(Cc3cccnc3OC)C[C@@H]2C1 | 17.33%
24 | CNC(=O)CN(C)Cc1ccc(F)cc1Cl | -1.762%
25 | O=c1oc(-c2cccs2)nn1CC1(O)CCCCC1 | -6.599%
26 | O=C(c1cccc(F)c1F)N1CCn2c(nnc2C(F)(F)F)C1 | -8.426%
27 | Cc1ccccc1CSc1nc(=O)n(CCO)c2c1CCC2 | 18.09%
28 | NC(=O)N1CCC2(CCN(Cc3cccc(F)c3)CC2)CC1.O=C(O)C(F)(F)F | 7.684%
29 | CCn1c(CN(C)CC(=O)N(C)C)nc2c(F)cccc21 | -12.46%
30 | CNC(=O)NC(=O)Cn1cc(-c2ccccc2)cn1 | -1.753%
31 | CN1CCC(C(=O)N2CCC(c3ccc4c(N)n[nH]c4n3)CC2)CC1 | 104%
32 | O=C(c1ccc(-n2cnnn2)cc1)N1CCCC(n2ccnc2)C1 (stereo not given) | 90.08%
33 | CC(C)(C)C(O)CN1CCN(C(=O)COCC2CC2)CC1 (stereo not given) | -3.893%
34 | CC(NC(=O)NCCOc1ccc(F)c(F)c1)c1nncn1C (stereo not given) | 2.072%
35 | Cc1ccnc(C2CCN(C(=O)c3cnn(C)c3)CC2)n1 | 85.52%
36 | O=C1CC(NS(=O)(=O)NCc2ccccc2)CN1c1ccccc1Cl (stereo not given) | 6.599%
37 | CCN(Cc1noc(C2CC2)n1)C(=O)c1onc2ccccc12 | 98.35%
38 | CC(C)(C)CN1CC[C@H](c2nnc(Cc3c[nH]c4ccccc34)o2)C1 | 1.678%
39 | Cc1n[nH]c(C)c1CCNC(=O)C1CCCN(CC(N)=O)C1 (stereo not given) | -16.53%
40 | Cc1cnn(C2CCN(Cc3ccccc3)C2)c1N (stereo not given) | -3.11%
41 | O=C(O)C(F)(F)F.O=C(c1ccsc1)N1CCC2(CCN(Cc3ccccn3)C2=O)C1 (stereo not given) | 124%
42 | Cc1cc(C)c(C(=O)N2CCc3c(ncn3CCc3ccccc3)C2)[nH]1 | -5.733%
43 | O=C(CCc1nc2cccnc2[nH]1)NCc1cccnc1 | 5.887%
44 | COCCN1C(=O)CC(N2CCN(c3ccc(OC)cc3)CC2)C1=O (stereo not given) | 6.624%

Row | SMILES | Percent Effect
45 | Cc1ccsc1[C@@H]1CCN(C(=O)CCC(=O)c2ccccc2)C[C@H]1O | -8.391%
46 | CC(=O)c1cccc(NC(=O)NCCc2nnc[nH]2)c1 | -18%
47 | CC(C)=CCCC(C)CN1CCC(n2cc(C(=O)NCCO)nn2)CC1 (stereo not given) | -5.673%
48 | CCCc1nc(C)cc(NCc2ccc(S(N)(=O)=O)cc2)n1 | 98.3%
49 | Nc1cc(CCCNC(=O)NC2CC2)nn1-c1ccccc1 | -28.53%
50 | COCC1CN(C(=O)c2cnc(C)cn2)Cc2ncnn2C1 (stereo not given) | -2.14%
51 | CC(C)C(NC(=O)NCCNc1ccccn1)c1cccs1 (stereo not given) | -3.383%
52 | Cc1nc(C)n(CC2CCCN2CC(=O)Nc2nncs2)n1 (stereo not given) | -3.74%
53 | Cc1nc(CN(C)C2CCN(Cc3c(C)noc3C)C2)no1 (stereo not given) | -3.836%
54 | N#Cc1cc(F)c(NCCCOCC2CCOC2)c(F)c1 (stereo not given) | -9.574%
55 | Cn1cnc2c1CCN(Cc1csc(C3CCCC3)n1)C2 | 102.6%
56 | CC(C)NC(=O)[C@@H]1C[C@H](N)CN1C(=O)c1cc2c([nH]c1=O)CCCC2 | 1.783%
57 | COc1cccc(C(C)N2CCN(S(=O)(=O)CCCF)CC2)c1 (stereo not given) | 11.55%
58 | Cn1c(CO[C@H]2CN(S(C)(=O)=O)C[C@H]2F)nc2ccccc21 | 0.03029%
59 | O=C(CSC1=NS(=O)(=O)c2cc(F)ccc2N1)c1ccc(Cl)cc1 | 4.147%
60 | O=C(O)C(F)(F)F.O=C(c1ccccc1)N1CCCn2c(CN3CCCCC3)nnc2C1 | -7.245%
61 | Cc1cnn(C2CN(Cc3nnc(Cc4ccccc4)o3)C2)c1 | -8.725%
62 | CN(C)C(=O)C1CCc2nnc(CNC(=O)c3ccc(Cl)cc3Cl)n21 (stereo not given) | 114.2%
63 | NS(=O)(=O)c1ccc(C(=O)N2CCCC2c2ccccc2)o1 (stereo not given) | 114.9%
64 | CCn1c(Cn2cncn2)nnc1C1CCN(Cc2ccc(C)o2)CC1 | -1.569%
65 | CCOCC1CN(C(=O)c2ccoc2)Cc2cnn(C)c21 (stereo not given) | 92.74%
66 | CS(=O)(=O)CCCN1CCSCC1c1ccc(Cl)cc1 (stereo not given) | -3.255%

Row | SMILES | Percent Effect
67 | Cc1nn(C)c(Cl)c1C1CCCN1C(=O)c1ccc(O)nc1 (stereo not given) | 94.29%
68 | CCc1oc(C(=O)N2CC[C@H]3CC[C@@H](C2)N3)cc1CN(CC)CC | 112%
69 | N#Cc1ccccc1CN1CCC(c2nccn2CC(N)=O)CC1 | -2.764%
70 | CCC(=O)NC(CC(C)C)c1cccs1 (stereo not given) | 11.67%
71 | CC(NC(=O)Nc1ccc(F)c(F)c1)c1nc[nH]n1 (stereo not given) | -17.28%
72 | CCSCc1ccc(C(=O)N2CCCN(CC(N)=O)CC2)cc1 | 111.3%
73 | O=C(NC1CCc2c(ccc(=O)n2CC2CC2)C1)c1ccsc1 (stereo not given) | 1.111%
74 | Cc1ncc(CNC(=O)N(C)C2CCN(c3ccccc3)C2=O)s1 (stereo not given) | -4.731%
75 | CC(=O)N1Cc2ccccc2CC1C(=O)Nc1ccc(C)cn1 (stereo not given) | -8.335%
76 | CCN(C(c1cccnc1)c1ccc2c(c1)CCO2)S(C)(=O)=O (stereo not given) | 5.843%
77 | CCN1CC(C(=O)NCc2cccnc2-n2cccn2)CC1=O (stereo not given) | 124.7%
78 | Cc1cc(C(=O)NC2(c3cccc(F)c3)CCOCC2)no1 | -27.95%
79 | COCC(=O)Nc1cnc(N2CCN(c3ccccc3)CC2)nc1 | -8.386%
80 | Cc1cccc(N2CC[C@H]3[C@H](CO[C@@H]3CN(C)Cc3ccco3)C2)n1.O=C(O)C(F)(F)F.O=C(O)C(F)(F)F | 52.12%
81 | Cc1cc(F)ccc1CN1CCCC(O)(CN2CCCC2)C1 (stereo not given) | 20.34%
82 | COc1cc(OC)c(CNC(=O)NCC(=O)N(C)C)c(OC)c1 | -14.89%
83 | CCCNC(=O)c1nc2c(o1)CN(C(=O)CN(C)C)C2 | 2.652%
84 | COCCOc1ccc(NC(=O)N(C(C)C)C2CC2)cn1 | -14.55%
85 | CN(C)C(=O)N1CC[C@@H](O)[C@@H]1Cc1ccccc1 | 109.4%
86 | CCCN1CCCC2(CCN(Cc3cncn3C3CCCCC3)C2)C1=O (stereo not given) | -18.59%
87 | Cn1ccnc1-c1ccc(NCC2COCCO2)nn1 (stereo not given) | -2.389%
88 | CC(=O)N1CCCC1c1csc(Nc2cnccn2)n1 (stereo not given) | -5.394%

Row | SMILES | Percent Effect
89 | CCc1ccc(CN2CCCCC2c2n[nH]cc2-c2cc(C)no2)cc1.Cl (stereo not given) | 131.5%
90 | CN(CCc1ccncc1)Cc1nccn1Cc1ccccc1 | 0.009024%
91 | CSCC[C@@H](CO)n1ccnc1-c1nccn1C | -1.218%
92 | Cc1nc([C@H]2C[C@H]3CN(C(=O)c4cc(C)c(C)s4)CC[C@@H]3O2)no1 | 1.908%
93 | Cc1nn(C)c(C)c1CCC(=O)N1CCCC(n2cccn2)C1 (stereo not given) | 104.5%
94 | O=C(CCc1ccccc1)N1CC(n2cncn2)C1 | 125.3%
95 | O=C(NCCc1ccccc1)N1C[C@H]2C[C@H](C(=O)N3CCCC3)[C@@H](C1)O2 | -4.163%
96 | O=C(c1ccc(Cl)s1)N1CCC2(COc3ncccc3S(=O)(=O)N2)C1 (stereo not given) | 106.8%
97 | Cc1cc(N2CCCC(c3[nH]ncc3Cc3ccccc3)C2)nc(N)n1 (stereo not given) | 51.86%
98 | CC(C)c1noc(C2CCCN2C(=O)Cc2cn3ccsc3n2)n1 (stereo not given) | 5.125%
99 | CNC(=O)N1CCC2(CC1)CN(C)Cc1cc(F)ccc12.Cl | 24.69%
100 | CN(C)c1nc2c(c(=O)[nH]1)CCN(C(=O)c1c[nH]c(=O)c(Cl)c1)C2 | 24.13%
101 | CC(C)Cc1cc(CNC(=O)C2CCCN(Cc3ccco3)C2)no1 (stereo not given) | -2.049%
102 | Cc1ccnc(N2CCC(=O)N(Cc3ccc(F)cc3)C(C(C)C)C2)n1 (stereo not given) | -3.35%
103 | COCC1CN(Cc2ccsc2)Cc2cnn(C)c21 (stereo not given) | 97.33%
104 | O=C(CCO)N1CCOC2(CCCN(C(=O)c3ccco3)C2)C1 (stereo not given) | -2.214%
105 | Cc1ccc(C(=O)N2CCCC(CNS(=O)(=O)C(C)C)C2)cc1 (stereo not given) | -19.42%
106 | O=C(O)C(F)(F)F.O=C1CC2(CCCCN2CC2CC2)CN1c1ccccc1 (stereo not given) | -2.383%
107 | Cn1ccnc1CCNS(=O)(=O)c1ccc(Br)cc1 | -0.8619%
108 | CCOc1ncccc1Cn1cc(-c2cncnc2)nn1 | -4.97%
109 | CC(NC(=O)NCCCOc1ccccc1F)c1nncn1C (stereo not given) | 6.488%
110 | Cc1nn(C)c(C)c1C1CCCN1Cc1nc(-c2ccccn2)no1 (stereo not given) | 93.92%
